Screening data as filed in PubChem.
Sampled rows, rich in hits. Any-hit rate of the full collection: about 18%.
IL-1B inflam inh – qHTS for Inhibitors of Inflammasome Signaling: IL-1-beta AlphaLISA Primary Screen | THP-1 LPS/ATP IL-1B secretion, AlphaLISA, 16 h; active compounds read low | activity change, % at 57.5 µM | hit rate 4.7% among 360,000; in the data active means activity change below about -50%; inconclusive means mostly about -30% to -49%; further: on the % scale 0 is the no-effect control and ±100 the full control effect
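Secreted IL-1B measured by AlphaLISA bead assay after 16 h compound exposure of THP-1 cells; compounds (final up to 57.5 uM) added 1 h before LPS (250 ng/mL) and ATP (1.25 mM) stimulation; lower signal means less secretion.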
TDP1 block – qHTS Assay for Inhibitors of Tyrosyl-DNA Phosphodiesterase (TDP1); AID 485290, 2010; hit rate 0.28% among 350,000; Potency, µM (doses to about 130 µM), for the others: top-dose activity change, negative = inhibition, usual class: inhibitors; recombinant TDP1, AlphaScreen DNA substrate cleavage; Tyrosyl-DNA phosphodiesterase 1 (Homo sapiens), Q9NUW8; further: potency means the concentration at half of the fitted maximal effect; on the % scale 0 is the no-effect control and ±100 the full control effect; nearly all actives have a fitted effect of over 40% in size
Target sequence (Q9NUW8 whole entry, looked up): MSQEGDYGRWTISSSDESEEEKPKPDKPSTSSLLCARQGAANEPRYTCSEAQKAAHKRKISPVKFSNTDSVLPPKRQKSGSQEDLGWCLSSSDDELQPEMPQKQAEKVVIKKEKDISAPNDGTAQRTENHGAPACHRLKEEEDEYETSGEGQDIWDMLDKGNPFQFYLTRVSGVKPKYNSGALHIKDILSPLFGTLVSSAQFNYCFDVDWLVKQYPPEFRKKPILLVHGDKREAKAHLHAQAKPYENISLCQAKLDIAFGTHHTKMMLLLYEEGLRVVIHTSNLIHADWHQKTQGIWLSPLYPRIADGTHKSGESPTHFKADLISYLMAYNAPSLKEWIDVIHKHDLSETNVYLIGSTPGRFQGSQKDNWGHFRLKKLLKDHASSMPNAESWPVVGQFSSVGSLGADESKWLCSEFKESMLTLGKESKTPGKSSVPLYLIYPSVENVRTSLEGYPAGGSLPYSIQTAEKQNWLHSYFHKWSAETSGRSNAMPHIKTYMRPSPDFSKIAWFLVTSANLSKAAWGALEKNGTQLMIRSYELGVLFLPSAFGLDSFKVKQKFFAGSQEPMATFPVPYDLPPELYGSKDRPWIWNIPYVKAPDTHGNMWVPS
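Tdp1 1 nM final; 15 min RT w/ cpd; substrate 15 nM, 5 min; beads 10 ug/ml, 10 min; AlphaScreen read. Neg ctrl: no enzyme.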
DT40 TDP1 CPT – qHTS for Inhibitors of human tyrosyl-DNA phosphodiesterase 1 (TDP1): qHTS in cells in presence of CPT; hit rate 12% among 420,000; chicken DT40 Tdp1-/-;hTDP1 cells + 20 nM CPT, ATP luminescence, 48 h; Potency, µM (titrated, usually from 46.2 µM), for the others: at the top dose activity change, negative = growth inhibition, hits mostly inhibitors; AID 686979, 2013; further: potency means the concentration at half of the fitted maximal effect; on the % scale 0 is the no-effect control and ±100 the full control effect; nearly all actives have a fitted effect of over 55% in size
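Cell growth measured by CellTiter-Glo luminescence after a minimum 48 h, 37 C compound exposure with 20 nM CPT in Tdp1-knockout DT40 cells stably expressing hTDP1, seeded 400/well; qHTS titration format.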
TDP1 cell noCPT – qHTS for Inhibitors of human tyrosyl-DNA phosphodiesterase 1 (TDP1): qHTS in cells in absence of CPT; DT40 Tdp1-/- hTDP1 cells, no CPT, ATP luminescence, 48 h; AID 686978, 2013; hit rate 15% among 420,000; Potency, µM (highest dose often 46.2 µM), for the others: at the highest dose activity change, negative = growth inhibition, actives largely listed as inhibitors; further: potency means the concentration at half of the fitted maximal effect; on the % scale 0 is the no-effect control and ±100 the full control effect; nearly all actives have a fitted effect of over 55% in size
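Compound effects on proliferation are scored in DT40 Tdp1-/-;hTDP1 cells in the absence of CPT. ATP levels (CellTiter-Glo luminescence) are recorded after a ≥48 hr, 37 °C incubation.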
HepG2 tox – qHTS for Inhibitors of TGF-b: Cytotox Counterscreen; Potency, µM (highest dose often 46.1 µM), for inactives: at the top dose activity change, negative = cytotoxicity, usual class: cytotoxic; HepG2 CAGA-GFP viability, ATP luminescence, 18 h; hit rate 0.76% among 410,000; AID 588856, 2011; further: potency means the concentration at half of the fitted maximal effect
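CellTiter-Glo luminescence gave cytotoxicity after 18 hours at 37 degrees C. The cells were HepG2 CAGA-GFP in 1% FBS DMEM, stimulated with 500 pg/mL TGF-beta after compound addition. %Activity was normalised to no-cell wells (complete cell-killing) and DMSO (no toxicity), and curves were fitted and classified.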
TGFb SMAD3 inh – qHTS for Inhibitors of TGF-b | Potency, µM (top dose mostly 46.1 µM), for inactives: at the top dose activity, negative = inhibition, most hits filed as inhibitors | hit rate 1.2% among 410,000 | HepG2 CAGA-GFP TGF-b/SMAD3 reporter, GFP fluorescence, 18 h; TGF-beta stimulated, 500 pg/mL final; further: potency means the concentration at half of the fitted maximal effect; on the % scale 0 is the no-effect control and ±100 the full control effect; nearly all actives have a fitted effect of over 65% in size
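Inhibition was scored as loss of TGF-beta-induced (500 pg/mL final, 18 hours, 37 degrees C) GFP in HEPG2 cells carrying a CAGA-GFP reporter, in DMEM with 1% FBS. Well GFP was summed per cell; Activity was normalised to unstimulated and stimulated DMSO wells, then concentration-response fitting.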
* hit, by the source's call; i = inactive; ? = inconclusive; . = no result given; ! = not confirmed by another sample; [ ] = another dose, or the depositor's remark. Unless noted, the call rests on the fitted dose curve; in most records, active means well fitted curve in the direction sought with a large enough effect; inconclusive means small, poorly fitted or top-dose-only effect, or another doubt; inactive means no such curve, though single readings can be large; an effect the other way counts as inactive or inconclusive.

SMILES	IL-1B inflam inh	TDP1 block	DT40 TDP1 CPT	TDP1 cell noCPT	HepG2 tox	TGFb SMAD3 inh
CCCCOc1ccc(N2C(N)=NC(N)=NC23CCCCC3)cc1	-14.8	.	9.2µM*	6.51µM*	-85.3%	?
CCN(CC)S(=O)(=O)c1cccc(NC(=O)c2ccc(Sc3nncn3C)c([N+](=O)[O-])c2)c1	-9.0	0.0%	16.4µM*	23.1µM*	-31.8%	?
O=c1c2cc(Br)ccc2nc(-c2ccc([N+](=O)[O-])cc2)n1O	35.1	6.3%	?	-109.2%	-20.6%	?
CCCCCNC(=O)c1cn(CC)c2cc(N3CCN(C)CC3)c(F)cc2c1=O	-84.9*	.	-2.0%	?	-27.8%	?
O=C1C(Cl)=C(NCCN2CCOCC2)C(=O)c2ccccc21	-95.8*	.	?	16.4µM*	17.8µM*	?
Cc1cccc(NC(=S)N(Cc2ccco2)C(C)c2cccs2)c1 (configuration not stated)	-23.2	1.2%	29.1µM*	?	-4.3%	?
CC1(C)Cc2c(ccc3ccccc23)C(=O)N1	?	4.1%	?	20.6µM*	-20.9%	-11.8%
CCC(C(=O)Nc1ccc(C)c(Cl)c1)n1c(=O)c(-c2ccccc2NC(C)=O)nc2ccccc21 (configuration not stated)	.	5.7%	20.6µM*	13µM*	-9.5%	12.6µM*
CCc1ccc(NC(=S)NNC(=O)c2ccccc2OC(F)F)cc1	.	8.3%	.	.	.	.
NC(=S)NNC(=O)Nc1cccc(Cl)c1	0.6	-2.7%	-4.2%	-0.3%	-0.2%	0.9%
CC(C)(C)c1ccc(C2NC(=O)c3n[nH]c(-c4cccs4)c32)cc1 (configuration not stated)	.	0.0%	?	?	11.2µM*	?
COc1ccc2c(c1)c(=O)c(C(=O)c1ccc(C)cc1)cn2CC(=O)Nc1ccc(F)cc1	-15.4	5.3%	?	16.4µM*	-15.3%	-28.8%
COc1ccc(CC(=O)Nc2nc(C)cs2)cc1	5.3	4.9%	7.4%	12.4%	-6.1%	-46.8%
C/C(=N\NC(=O)c1c(Cl)c(C)nn1C)c1cccc(NC(=O)c2cccc(F)c2)c1	i	1.0%	?	23.1µM*	0.0%	-9.1%
Cc1ccc(/C(N)=N/OC(=O)C(C)c2ccc([N+](=O)[O-])cc2)cc1 (configuration not stated)	-18.1	.	4.6%	-10.0%	-3.0%	-5.8%
O=C(CCCc1ccccc1)Nc1ccccc1[N+](=O)[O-]	4.0	.	10.3µM*	20.6µM*	8.3%	11.2%
COc1ccc(-c2coc3cc(OC(C)=O)ccc3c2=S)cc1	-1.4	.	25.9µM*	?	-9.6%	-25.8%
COc1ccc(N2C(=O)C3[C@@H](C2=O)C2(Cl)C(Cl)=C(Cl)C3(Cl)C2(OC)OC)cc1 (some centres not stated)	23.6	2.8%	-1.2%	-13.3%	-6.7%	-3.7%
CC(=O)Nc1ccc(C(=O)NNC(=O)c2csc(N3CCOCC3)n2)cc1	-28.2	.	?	7.31µM*	-13.8%	-13.1%
O=C(NNC(=O)c1cc(Br)ccc1O)c1csc(N2CCOCC2)n1	95.7	0.3%[56.1 µM]	?	20.6µM*	-18.7%	-39.5%
O=C(NNc1nc(Nc2ccccc2)nc(N2CCOCC2)n1)Nc1ccc(Cl)cc1	20.5	1.6%	20.6µM*	?	-170.2%	?
COc1ccc(C(=O)CC(Nc2ccc([N+](=O)[O-])cc2)c2ccc(Cl)cc2)cc1 (configuration not stated)	-52.7*	0.0%	?	18.4µM*	-8.7%	?
COc1cccc(N2CCN(S(=O)(=O)c3ccc4c(c3)CC(C)N4C(=O)C3CC3)CC2)c1 (configuration not stated)	-28.3	4.6%	?	-21.1%	2.0%	?
c1ccc2c(c1)nc(Nc1ccc(N3CCCCC3)cc1)c1nncn12	9.1	9.8%	?	?	-37.2%	?
CCN(CC)CCOC(=O)c1ccc(NC(=O)c2ccc(Cl)c(S(=O)(=O)N3CCCCCC3)c2)cc1	-68.8*	3.6%	20.6µM*	?	-19.8%	-30.0%
SMILES	IL-1B inflam inh	TDP1 block	DT40 TDP1 CPT	TDP1 cell noCPT	HepG2 tox	TGFb SMAD3 inh
CC(C)[C@H](NS(=O)(=O)c1ccccc1)C(=O)Nc1ccccc1N1CCOCC1	-1.8	2.1%	-19.7%	-20.1%	-45.8%	?
CCCCCCn1c(=O)n2n(c1=O)C[C@]1(OC(=O)Nc3cccs3)CN(S(=O)(=O)c3ccc(C)cc3)C[C@]1(O)C2	-51.4*	.	20.6µM*	13µM*	-99.8%	?
COc1ccccc1C(=O)NCCn1cc(SCc2ccc(C)cc2)c2ccccc21	.	4.5%	23.1µM*	?	-11.5%	?
N#CCCN(NC1=NS(=O)(=O)c2ccccc21)C(=O)c1ccccc1Br	-10.6	.	1.2%	-7.6%	3.3%	-3.5%
COc1ccccc1-c1noc(-c2ccc(NCCc3ccccc3)c([N+](=O)[O-])c2)n1	.	11.4%	3.2%	1.6%	-4.9%	-11.4%
Nc1nc(/C=C/c2ccc(F)cc2)nc(-c2ccccc2O)n1	20.1	-2.7%	?	-28.5%	-0.4%	5.7%
COc1ccc(-c2cc(C(F)(F)F)nc(N3CCCCC3)n2)cc1OC	15.0	.	?	?	-31.9%	-5.1%
Cc1ccc(-n2c(=O)c3ccc(C(=O)NCc4ccccc4Cl)cc3n(CC(=O)Nc3ccc(C)cc3C)c2=O)cc1	.	0.0%	?	?	-21.1%	-4.3%
O=C(COC(=O)c1nc(Cl)ccc1Cl)c1ccc[nH]1	8.1	1.1%	1.8%	-12.4%	4.6%	3.5%
N#CC1=C(N)Oc2cc3c(cc2C1c1ccc(Cl)cc1)OCO3 (configuration not stated)	-2.3	6.8%	?	?	-30.1%	-10.8%
CCN(CC)CCOc1nnc(-c2ccc(OC)cc2)c2ccccc12	-4.2	.	?	?	-26.5%	-18.3%
